Cruzain inh Det: qHTS Assay for Promiscuous and Specific Inhibitors of Cruzain (with detergent). Cruzipain (Trypanosoma cruzi), P25779. purified cruzain, Z-FR-AMC fluorescence, 0.01% Triton. Potency, µM, inactives show max response, negative = inhibition, hits mostly inhibitors. hit rate 0.43% among 200,000;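 note: plate controls were neutral wells for no effect and buffer without enzyme for full effect; nearly all actives have a fitted effect of over 40% in size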
Target sequence (P25779 123-467 limits assumed): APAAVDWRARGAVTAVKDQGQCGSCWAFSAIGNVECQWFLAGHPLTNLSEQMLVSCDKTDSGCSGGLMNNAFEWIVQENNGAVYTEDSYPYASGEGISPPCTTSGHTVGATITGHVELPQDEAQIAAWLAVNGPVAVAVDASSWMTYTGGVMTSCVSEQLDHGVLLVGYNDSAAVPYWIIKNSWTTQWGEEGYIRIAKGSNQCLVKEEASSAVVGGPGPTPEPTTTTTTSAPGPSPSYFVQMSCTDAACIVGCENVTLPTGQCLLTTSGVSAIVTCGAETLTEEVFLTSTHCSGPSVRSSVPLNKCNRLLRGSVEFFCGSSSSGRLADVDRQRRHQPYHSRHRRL
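Purified cruzain (1.5 nM final) was preincubated with compounds for 15 min at room temperature in 100 mM sodium acetate pH 5.5, 5 mM DTT, 0.01% Triton X-100. Reaction started with 2 uM Z-FR-AMC; AMC fluorescence change over 60 s gave activity.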
Cruzain inh noDet: qHTS Assay for Promiscuous and Specific Inhibitors of Cruzain (without detergent); Cruzipain (Trypanosoma cruzi), P25779; purified cruzain, Z-FR-AMC fluorescence, no detergent; Potency, µM, for the others: max response, negative = inhibition, actives largely listed as inhibitors; hit rate 2.3% among 200,000; AID 1476, 2009;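 note: plate controls were enzyme without inhibitor for no effect and buffer without enzyme for full effect; nearly all actives have a fitted effect of over 40% in size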
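Detergent-free condition (0.00005% Triton X-100) in acetate buffer pH 5.5 with DTT. 1.5 nM enzyme and compound were pre-mixed 15 min, then 2 uM Z-FR-AMC substrate added; reaction progress from fluorescence change between first and third reads (60 s).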
* = called active by the depositor; ? = inconclusive. Only some compounds are listed: those with a hit (about 2.4% of all), similar ones and a draw of the others. Calls come from the whole dose curve; as a rule, active = well fitted curve in the direction sought with a large enough effect; inconclusive = small, poorly fitted or top-dose-only effect, or another doubt; inactive = no such curve, though single readings can be large; an effect the other way counts as inactive or inconclusive. Potency is the fitted concentration of half-maximal effect.

SMILES	Cruzain inh Det	Cruzain inh noDet
CCc1ccccc1-n1cnc2cc(C(=O)NC3CCCCCC3)ccc21	-2.8%	-1.5%
Cn1cc(Cl)c(C(=O)OCC(=O)Nc2nc(-c3ccc(Br)cc3)cs2)n1	-5.7%	31.6µM*
CCc1ccc(S(=O)(=O)c2nnn3c2nc(Nc2ccc(C)c(Cl)c2)c2sccc23)cc1	-0.2%	0.8%
CN1c2cccc3cccc(c23)N(C)C1c1cccs1	-0.9%	-4.6%
COc1ccc(COc2cc(-c3cccc(OC)c3)nc3ccc(NC(=O)c4ccccc4)cc23)cc1	2.5%	7.94µM*
COc1ccc(OC)c(C2c3c(-c4ccc(Br)cc4)n[nH]c3C(=O)N2c2ccc(Cl)cc2)c1 (stereo not drawn)	-1.9%	15.8µM*
CCc1ccccc1Nc1nn2c(=O)c3ccc(C(=O)NCCCOC(C)C)cc3nc2s1	0.3%	5.5%
O=S(=O)(c1ccc2[nH]c3c(c2c1)CCCCC3)N1CCN(c2ccccc2)CC1	-3.5%	25.1µM*
COC(=O)CN(C#N)c1nc(OC)nc(N(C)C)n1	28.2µM*	20µM*
COc1ccc(-c2nsc(NC(=O)c3cccc(OC)c3)n2)cc1	-7.3%	-0.4%
CCCn1c2ccccc2c2nnc(SC(CC)C(=O)Nc3cc(C)on3)nc21 (stereo not drawn)	-14.4%	-20.7%
CC(C)[C@@H](CC(=O)N[C@@H]1CCCC[C@H]1C(=O)N[C@H](CC(=O)N[C@@H](CCC(=O)O)CC(=O)O)Cc1ccccc1)NC(=O)C[C@H](Cc1c[nH]c2ccccc12)NC(=O)[C@@H]1CCCC[C@H]1N	0.6%	?
COc1ccc(NC(=O)C2=C(C)Nc3nc(SCc4ccccc4C)nn3C2c2ccc(Br)cc2)cc1 (stereo not drawn)	-1.3%	-10.0%
COC(=O)c1cc(COc2ccc3c4c(c(=O)oc3c2)CCC4)c(C)o1	4.2%	-7.0%
COc1ccc(Nc2nc(N)c3cc(OC)c(OC)cc3n2)cc1	9.2%	0.8%
c1ccc(Nc2ccc(Nc3ccccc3)cc2)cc1	-7.3%	2.3%
CC(=O)NCCC(=O)Nc1nc(-c2cccs2)c(-c2cccs2)s1	-6.4%	?
Cc1cc(C(=O)CSc2nnc(-c3cccc(F)c3)n2N)c(C)n1Cc1ccc2c(c1)OCO2	-0.1%	20µM*
O=C(COC(=O)c1ccccc1OCC(=O)Nc1ccc(Br)cc1)Nc1ccccc1	1.4%	12.6µM*
CCc1ccc(CN(Cc2cn[nH]c2-c2ccc(OC)cc2)C(=O)Nc2ccc(Br)cc2)cc1	-4.9%	0.8%
CCCCn1c2ccc(F)cc2c2nnc(SCCN(CC)CC)nc21	15.8µM*	20µM*
CC(=O)c1c(C)oc2c(Br)cc(NS(=O)(=O)c3ccc(Br)cc3)cc12	-6.6%	-5.2%
O=S(=O)(c1cccc(Cl)c1)n1c(/C=C/c2ccccc2Cl)nc2ccccc21	-9.7%	7.94µM*
O=C(O)c1cc2cc(Cl)cc(Cl)c2oc1=O	-3.4%	?
COc1ccc(NC(=O)N2CC[C@@]3(CCCN(C(=O)c4csnn4)C3)C2)cc1	1.3%	5.0%
SMILES	Cruzain inh Det	Cruzain inh noDet
O=C(CCN1CCc2ccccc2CC1)c1ccc2c(c1)OCCO2	?	15.8µM*
CC1=C(C(=O)Nc2cccnc2)C(c2ccccc2)n2nc(SCc3ccccc3)nc2N1 (stereo not drawn)	0.7%	9.2%
O=C(c1ccco1)N1CCC2(CCN(Cc3cc(C(F)(F)F)cc(C(F)(F)F)c3)CC2)CC1	1.9%	-12.4%
CCN(CC)CCn1c(-c2ccccc2)nc2c(NCCO)nc(C)nc21	2.8%	-1.4%
CCS(=O)(=O)N1Cc2ccccc2CC1C(=O)Nc1nc2ccc(C)cc2s1 (stereo not drawn)	-6.8%	12.6µM*
COc1cc(N2CCCC2)ccc1[N+](=O)[O-]	-13.7%	-19.5%
O=C(NCc1ccc(OC(F)(F)F)cc1)C12CN(Cc3ccccc3)CC1C(c1cccc([N+](=O)[O-])c1)=NO2 (stereo not drawn)	1.0%	20µM*
CC(=O)c1cccc(Nc2ccc3cc(S(=O)(=O)N4CCCC4)ccc3n2)c1	-6.9%	12.6µM*
COc1ccc(-c2cc3ccc(O)c(CN4CCC(C)CC4)c3oc2=O)cc1	-0.1%	18.1%
O=C(c1ccccc1OCc1ccccc1Br)N1CCN(c2ncccn2)CC1	-12.2%	15.9%
COc1ccccc1N1Cc2ccccc2C1	-3.7%	15.8µM*
O=C(O)CCCc1ccc2ccccc2c1	-2.0%	5.0%
Cc1onc(-c2c(F)cccc2Cl)c1C(=O)Nc1sc2c(c1C#N)CCC(C(C)(C)C)C2 (stereo not drawn)	-4.3%	10µM*
COc1ccc(-c2nc(C(=O)Nc3cccc(C(C)=O)c3)nn2-c2ccccc2Cl)cc1	-17.2%	?
COC(=O)c1oc2ccc(Cl)cc2c1NC(C)=O	-1.9%	2.4%
C/C(CC(=O)Nc1ccc(OCc2ccccc2)cc1)=N\NC(=O)C(=O)Nc1ccc(C)c(Cl)c1	1.3%	7.94µM*
O=C(O)[C@@H]1[C@H](C(=O)O)[C@H]2C(=O)C=C[C@H]1N2Cc1ccccc1	3.3%	6.1%
Cc1noc(/C=C/c2cccs2)c1S(=O)(=O)N1CCC(C(=O)NCc2ccccc2Cl)CC1	-5.0%	12.6µM*
Cc1cccn2c(=O)c3cc(C(=O)NCCc4ccccc4)c(=N)n(CCCn4ccnc4)c3nc12	0.2%	?
COc1cccc2sc(NC(=O)c3ccc(S(=O)(=O)N4CCC(C)CC4)cc3)nc12	-1.7%	?
O=S(=O)(NCc1ccccc1)c1ccc2[nH]c3c(c2c1)CCCCC3	-14.5%	?
O=C(/C=C/c1ccco1)NC(=S)Nc1nc(-c2ccc3ccccc3c2)cs1	2.1%	3.98µM*
COc1ccc(NC(=O)c2cc3ccccn3n2)cc1	-0.8%	-10.0%
